Screening data from PubChem BioAssay.
Compounds with a hit are over-represented: about 5.7% of the library has one in this group of screens.
KB-V1 cytotox: qHTS assay for MDR1-selective chemotherapeutics: Primary screen using the drug-selected MDR subline cells KB-V1. KB-V1 MDR cells viability, CellTiter-Glo, 72 h. Potency, µM (doses to about 46.1 µM), hits mostly cytotoxic. 3.4% of 400,000 active; also: nearly all actives have a fitted effect of over 60% in size
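Cytotoxicity toward P-gp-expressing KB-V1 cells was determined as loss of CellTiter-Glo luminescence after 72 h at 37 degrees C. Compounds were tested in quantitative HTS format across a concentration range, with curves fitted to normalized data.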
KB-3-1 tox: qHTS assay for MDR1-selective chemotherapeutics: Primary screen using the parental adenocarcinoma cell KB-3-1. KB-3-1 viability, CellTiter-Glo ATP luminescence, 72 h. Potency, µM (titrated, usually from 46.1 µM), most hits filed as cytotoxic. 1.4% of 400,000 active. AID 1347075, 2019; also: nearly all actives have a fitted effect of over 60% in size
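Cells are dispensed, compounds pinned in, plates held at 37 °C for 72 h, then CellTiter-Glo is added and luminescence read after 10 minutes. Cell line: parental KB-3-1 in phenol-red-free DMEM, 10% FBS.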
HT1080NT lethal: qHTS for induction of synthetic lethality in tumor cells producing 2HG: qHTS for the HT-1080-NT fibrosarcoma cell line; HT-1080-NT fibrosarcoma viability, CellTiter-Glo ATP luminescence, 48 h; Potency, µM (series often up to 46.1 µM), for the others: at the top dose activity, negative = less viability, hits mostly cytotoxic; 1.6% of 360,000 active; AID 686970, 2013;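 also: NT is the 2HG producing partner of a matched IDH1 knockdown line; 0% = DMSO-treated cells and -100% = media-only wells without cells; nearly all actives have a fitted effect of over 55% in size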
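Fibrosarcoma NT cells, 750 per well in 5% FBS RPMI, were exposed to compound for 48 hours. Viability: CellTiter-Glo luminescence.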
HT1080 IDH1KD tx: qHTS for induction of synthetic lethality in tumor cells producing 2HG: qHTS for the HT-1080-IDH1KD cell line | Potency, µM (series often up to 46.1 µM), for the others: top-dose activity, negative = toxicity, usual class: cytotoxic | HT-1080 IDH1 knockdown viability, ATP luminescence, 48 h | 2% of 360,000 active;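 also: 0% = DMSO wells and -100% = cell-free medium wells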
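CellTiter-Glo luminescence after 48 h compound exposure at 37 degrees C of IDH1-knockdown HT-1080 cells in 5% FBS RPMI. %Activity scaled between DMSO wells and cell-free media wells, with curves fitted and assigned curve classes.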
* = called active by the depositor; i = inactive; ? = inconclusive; · = not tested or not shown; [ ] = remark or other dose. Calls follow the shape of the dose curve; as a rule, active = well fitted curve in the direction sought with a large enough effect; inconclusive = small, poorly fitted or top-dose-only effect, or another doubt; inactive = no such curve, though single readings can be large; an effect the other way counts as inactive or inconclusive. Unless noted, % is scaled to controls: 0 for no effect and ±100 for the full control effect; potency is read from the fitted curve at half-maximal effect.

SMILES | KB-V1 cytotox | KB-3-1 tox | HT1080NT lethal | HT1080 IDH1KD tx
Cn1cnc([N+](=O)[O-])c1Sc1ccc([N+](=O)[O-])cc1 | i | i | 16µM* | 21µM*
COP(=O)(OC)c1nc(-c2cccc3ccccc23)oc1NCCc1ccccc1 | ? | i | ? | ?
CCc1ccccc1NC(=O)c1cccn(Cc2ccccc2F)c1=O | i | i | · | ·
CCCN1CCc2cc(O)cc3c2[C@H]1Cc1ccc(O)c(O)c1-3 | i | i | 8.2µM* | 23µM*
COC(=O)[C@@H]1N=C(c2ccc(OC)cc2)O[C@]12C(=O)N(C)c1ccc(Cl)cc12 | i | i | -20% | 2%
Cc1cc(C(=O)Nc2sc3c(c2C#N)CCC3)no1 | 16µM* | ? | 10µM* | ?
O=C(CCn1nc(-c2ccc(Cl)cc2)ccc1=O)N1CCC2(CC1)OCCO2 | i | i | -2% | 0%
O=C(COc1ccccc1Cl)N1CCN(CCc2ccncc2)CC1 | i | i | · | ·
Cc1cccn2c(NCC3CCCO3)c(C(C)C)nc12 (stereo not given) | i | i | 1% | -9%
CCCc1nc(SCC(=O)N2CCc3ccccc3C2)c2ccccc2n1 | i | i | ? | ?
Nc1nc(F)nc2c1ncn2[C@@H]1O[C@H](CO)[C@@H](O)[C@H]1O | 1.5µM* | 1.2µM* | 0.65µM* | 0.23µM*
COC(=O)[C@@H]1[C@@H](C(=O)OC)C2(c3ccccc3-c3ccccc32)N(c2ccc(Cl)cc2)N1C#N | ? | ? | 4.6µM* | 5.8µM*
CCN(CC)C(=O)c1ccc(NC(=O)Nc2ccccc2F)cc1 | ? | ? | 7.3µM* | 5.2µM*
Clc1ccc(CCC(Cn2ccnc2)Sc2c(Cl)cccc2Cl)cc1 (stereo not given) | 21µM* | ? | ? | ?
CCOc1cccc(=NC2CCCCC2)c2c(C)n(C)c(C)c12 | ? | 18µM* | 21µM* | 13µM*
NC(=O)CSc1nnc([C@@H](N)Cc2c[nH]c3ccccc23)o1 | i | i | 11% | 11%
NCC(=O)c1ccc(Br)cc1 | i | i | · | ·
CC1(C)C(=O)CCC2C1=CCC1C2CCC2(C)C(O)CCC12 (stereo not given) | i | i | 2% | -1%
COC(=O)C1=C(c2c(C)noc2C)C[C@@H]2CC[C@H]1N2C(=O)NC1CCCCC1 | i | i | 0% | 4%
COc1cc2c(cc1O)CC[C@@H]1[C@@H]2CC[C@]2(C)[C@@H](O)CC[C@@H]12 | 5.8µM* | 1.6µM* | ? | ?
C[C@H](CO)N1C[C@H](C)[C@@H](CN(C)C(=O)Oc2ccc3ccccc3c2)OCc2cn(nn2)CCCC1=O | i | i | 4% | 9%
O=c1[nH]c2ccccc2n1C1CCN(C(c2ccccc2OC(F)(F)F)c2nnnn2-c2ccc3c(c2)OCCO3)CC1 (stereo not given) | ? | ? | ? | 23µM*
C[C@H]1CCCC=CC2C[C@H](O)C[C@@H]2[C@H](O)C=CC(=O)O1 (stereo not given in full) | 0.018µM* | 0.0073µM* | · | ·
CCN1C(=O)CC(=O)N(CC)C1=S | ? | i | 20% | 13%
O=C(CCn1c(=O)oc2ccccc21)N1CCN(c2ccccc2Cl)CC1 | 4.1µM* | 6.5µM* | 8.2µM* | 12µM*
SMILES | KB-V1 cytotox | KB-3-1 tox | HT1080NT lethal | HT1080 IDH1KD tx
CCN(CC)C1=NC(=[N+](CC)CC)c2ccccc21 | i | 10µM* | ? | 13µM*
CCOC(=O)[C@]12Cc3cc(C)ccc3[C@H]1N(C)C(=O)c1ccccc12 | i | i | 0% | -16%
C[C@H]1CCC/C=C/[C@@H]2C[C@H](O)C[C@H]2[C@@H](O)/C=C/C(=O)O1 | 0.18µM* | 0.18µM* | ? | 0.15µM*
COc1cc2c3cc1Oc1c(OC)c(OC)cc4c1[C@H](Cc1ccc(cc1)Oc1cc(ccc1O)C[C@H]3N(C)CC2)N(C)CC4 | ? | i | ? | ?
CC(=O)OCC12CC(OC(=O)CC(C)C)C(C)=CC1OC1C(O)C(OC(C)=O)C2(C)C12CO2 (stereo not given) | ? | 0.0092µM* | 0.26µM* | ·
CCN(C(=O)COC(=O)c1cc(C)n(C2CC2)c1C)c1ccccc1 | 2.6µM* | i | 4% | 20%
COCCCNC(=O)c1c(NC(=O)c2ccccc2Cl)n(Cc2ccccc2)c2nc3ccccc3nc12 | 2.6µM* | i | 18% | 0%
Cn1c(O)c(C(=N)COc2ccccc2)c(=O)n(C)c1=O | i | i | 11%[9.24 µM] | 10%
CC(=O)OC1C(O)C2=C3C4(C)C1C(C)(C)C(=O)CC4C3(O)C(OC(C)=O)C1(CC1C)C2=O (stereo not given) | i | ? | -3% | 13%
O=C1NC(=O)C(Cc2ccccc2)(Cc2ccccc2)C(=O)N1 | i | i | -2% | -5%
CCOC(=O)C1(C)CCCN1C(=O)c1cccs1 (stereo not given) | i | i | ? | 3%
COC(=O)C1=C(c2cc3ccccc3o2)C[C@@H]2CC[C@H]1N2C(=O)NCc1ccco1 | i | i | 5% | -10%
Fc1ccc(C(OCCN2CCCC2)c2ccc(F)cc2)cc1 | ? | i | -11% | -10%
COc1cccc2c1C(=O)c1c(O)c3c(c(O)c1C2=O)CC(O)(C(C)=NO)CC3OC1CC(N)C(O)C(C)O1 (stereo not given) | i | ? | ? | 10µM*
CCOc1ccccc1NC(=O)c1cccn(Cc2ccccc2C)c1=O | ? | i | · | ·
Cc1ccc(OP2(=O)Nc3cc(C)c(C)cc3S2)cc1 (stereo not given) | i | i | ? | ?
Cc1nn(Cc2ccccc2)c(Cl)c1C(=O)OC(C)C(=O)Nc1ccc(F)cc1Cl (stereo not given) | 3.3µM* | i | 12% | 3%
O=c1[nH]c2ccccc2n1C1CCN(C(c2cccs2)c2nnnn2-c2ccc3c(c2)OCCO3)CC1 (stereo not given) | ? | ? | ? | 3.3µM*
COc1ccc(/C=N/N=C(/N)N[N+](=O)[O-])c(OC)c1 | 1µM* | 1.5µM* | 10% | 19%
CC(C)C(NC(=O)C(C(C)C)N(C)C)C(=O)N(C)C(C(=O)N1CCCC1C(=O)N1CCCC1C(=O)NCc1ccccc1)C(C)C (stereo not given) | 21µM* | ? | 0.21µM* | ?
CC(C)COP(=O)(OCC(C)C)C(Nc1ccccc1)c1ccccc1 (stereo not given) | ? | i | 18µM* | ?
CCOC(=O)[C@]12Cc3cc(Cl)ccc3[C@H]1N(C1CCCCC1)C(=O)c1ccccc12 | ? | 1.6µM* | 2.3µM* | 2.3µM*
CCOC(=O)C1(CCc2ccccc2)CCN(Cc2ccc3c(c2)OCCO3)CC1 | ? | ? | 23µM* | 16µM*
CC(O)CNc1ccc([N+](=O)[O-])c2cccnc12 (stereo not given) | i | i | 0% | -10%
O=C(COc1ccccc1Cl)N1CCN(CCc2ccccn2)CC1 | i | i | · | ·
O=C(c1ccccc1)C(Cc1ccccc1)N1CCOCC1 (stereo not given) | 18µM* | i | 8% | 16%
